Test [1] in a line: Viability qHTS for spleen associated tyrosine kinase inhibitor (SYKi) naive MV4-11 cells (AID 1963823). Also: nearly all actives have a fitted effect of over 40% in size. Also: potency is read from the fitted curve at half-maximal effect. The method, boiled down:
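qHTS, SYK inhibitor-naive MV4-11; 500 cells/well; 72 hr compound exposure, 37 C; CellTiter-Glo added, 10 min RT; luminescence read.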

Test [2] can be described thus: Quantitative highthroughput screen to assess conditional lethalithy of NOMO1 cells grown in RPMI1640 with untreated serum (RPMI+s) (AID 1963876). Also: nearly all actives have a fitted effect of over 35% in size. Also: potency is read from the fitted curve at half-maximal effect.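 As to Viability: 100% = DMSO wells and 0% = empty wells without cells.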 The method, boiled down: (§1)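 Each medium arm—HPLM with 10% dialyzed FBS, or RPMI1640 with 5 mM glucose and 10% untreated or dialyzed FBS—was screened against an 11-point, 3-fold compound titration for 48 h at 37 °C, with CellTiter-Glo luminescence as endpoint.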

A short description of test [3]: Quantitative highthroughput screen to assess conditional lethalithy of NOMO1 cells grown in RPMI1640 with dialyzed fetal bovine serum (RPMI+ds) (AID 1963877). Also: nearly all actives have a fitted effect of over 30% in size. Also: potency is read from the fitted curve at half-maximal effect.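 As to Viability: series mostly up to about 46 µM; 100% = DMSO control wells and 0% = empty wells.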 The procedure, abridged:
as §1

The nature of test [4]: Cellular viability qHTS for adrenocortical cancer (ACC) cell line SW-13 (AID 1963989). Also: nearly all actives have a fitted effect of over 65% in size. Also: potency is read from the fitted curve at half-maximal effect.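 As to activity (max response): cells grown in serum-free medium with ITS supplement; % is scaled to controls: 0 for no effect and ±100 for the full control effect.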 As to conditions: SW-13 ACC cells viability, CellTiter-Glo, 48 h; activity (max response): stronger effect = lower value. The method, boiled down: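 Viability was read as CellTiter-Glo luminescence after 48 h compound treatment (up to 46 uM final) of SW-13 cells grown serum-free; titration curves were fit with a four-parameter logistic model to give IC50 and efficacy.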

A short description of test [5]: Cellular viability qHTS for adrenocortical cancer (ACC) cell line NCI-H295R (AID 1963990). Also: nearly all actives have a fitted effect of over 60% in size. Also: potency is read from the fitted curve at half-maximal effect. The procedure, abridged: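 CellTiter-Glo ATP luminescence, read 48 h after compound addition, measured viability of NCI-H295R adrenocortical cells grown serum-free with ITS. Final concentrations spanned up to 46 uM. Data normalized to DMSO and doxorubicin, fitted for IC50 and maximal response.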

The nature of test [6]: Quantitative highthroughput screen to assess conditional lethalithy of NOMO1 cells grown in Human Plasma-Like Medium with dialyzed fetal bovine serum (HPLM+ds) (AID 1963878).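 Also: 100% = DMSO wells and 0% = empty wells on each plate; nearly all actives have a fitted effect of over 35% in size.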 The method, boiled down: as §1
A short description of test [7]: Quantitative highthroughput screen to assess conditional lethalithy of P12 Ichikawa cells grown in RPMI1640 with dialyzed fetal bovine serum (RPMI+ds) (AID 1963880). Also: nearly all actives have a fitted effect of over 35% in size. Also: potency is read from the fitted curve at half-maximal effect.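 As to Viability: 100% = DMSO wells and 0% = empty wells on each plate.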 The note with it: Potency: P12-Ichikawa viability. The method, boiled down:
as §1

Test [8] can be described thus: Quantitative highthroughput screen to assess conditional lethalithy of P12 Ichikawa cells grown in RPMI1640 with untreated serum (RPMI+s) (AID 1963881). Also: nearly all actives have a fitted effect of over 35% in size. Also: potency is read from the fitted curve at half-maximal effect.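 As to Viability: series mostly up to about 46 µM; 100% = DMSO wells and 0% = empty wells without cells.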 As to conditions: Potency: viability. The procedure, abridged:
as §1

Test [9] can be described thus: Quantitative highthroughput screen to assess conditional lethalithy of SEM cells grown in Human Plasma-Like Medium with dialyzed fetal bovine serum (HPLM+ds) (AID 1963882). Also: nearly all actives have a fitted effect of over 35% in size. Also: potency is read from the fitted curve at half-maximal effect. As to Viability: series mostly up to about 46 µM. The method, boiled down: as §1
Test [10] in a line: Quantitative highthroughput screen to assess conditional lethalithy of SEM cells grown in RPMI1640 with unreated serum (RPMI+s) (AID 1963883). Also: nearly all actives have a fitted effect of over 35% in size. Also: potency is read from the fitted curve at half-maximal effect.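 As to Viability: 100% = DMSO wells and 0% = empty wells without cells.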 The procedure, abridged: as §1
Test [11] is described as follows: Quantitative highthroughput screen to assess conditional lethalithy of SEM cells grown in RPMI1640 with dialyzed fetal bovine serum (RPMI+ds) (AID 1963884). Also: nearly all actives have a fitted effect of over 35% in size. Also: potency is read from the fitted curve at half-maximal effect.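 As to Viability: series mostly up to about 46 µM; 100% = DMSO control wells and 0% = empty wells without cells.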 The method, boiled down:
as §1

Test [12] can be described thus: Quantitative highthroughput screen to assess conditional lethalithy of P12 Ichikawa cells grown in Human Plasma-Like Medium with dialyzed fetal bovine serum (HPLM+ds) (AID 1963879). Also: nearly all actives have a fitted effect of over 35% in size. Also: potency is read from the fitted curve at half-maximal effect. As to Viability: series mostly up to about 46 µM. As to conditions: Potency: viability. The procedure, abridged:
as §1

Where “and” joins values, the source holds several entries; their conditions need not be identical. Identical values can stand only once. Inconclusive results are not listed. Unmarked numbers belong to inactive results. Calls of active or inactive are those of the source. Calls follow the shape of the dose curve; as a rule, active = well fitted curve in the direction sought with a large enough effect; inconclusive = small, poorly fitted or top-dose-only effect, or another doubt; inactive = no such curve, though single readings can be large; an effect the other way counts as inactive or inconclusive.

For `COC(=O)Nc1nc2ccc(C(=O)c3ccc(F)cc3)cc2[nH]1`, the Potency is 731 nM (active) and 332 nM (active) in [1]; 355 nM (active) in test [4]; 112 nM (active) in test [5]. Also, the Potency result in test [2] and in test [3] was “inactive” each time.
As for `c1cc(CN2CCCNCCNCCCNCC2)ccc1CN1CCCNCCNCCCNCC1`, the Potency result in test [1], in [2], in test [6], in [7], in test [8] and in [9] was “inactive” in each case. Besides, the Potency entry in test [10], in test [11] and in [5] was “inactive” each time. The activity (max response) in test [4] was -19.4%.
Consider `COC(c1ccccc1)(c1ccccc1)[C@H](Oc1nc(C)cc(C)n1)C(=O)O`, for which the Potency entry in test [1], in test [2], in test [3], in [6] and in test [5] was “inactive” in each case. For the same compound, the activity (max response) in [4] was 2.42% and -1.06%.
On to `O=C(O)C(O)Cc1ccc(O)c(O)c1` (stereo not drawn), for which the Potency in test [1] is 17.1 µM (active); in test [3], 13.2 µM (active). Also, the Potency entry in test [2], in [7], in test [8] and in test [5] was “inactive” throughout. In addition, in test [4], the activity (max response) is -1.27%.
For the compound `CS(=O)(=O)c1ccc(C2=C(c3ccccc3)C(=O)OC2)cc1`, the Potency entry in [1], in [2], in test [3], in [12], in [7] and in test [8] was “inactive” throughout. Besides, the Potency entry in test [5] is “inactive”. In addition, the Potency in test [10] was 16.6 µM (active); in test [11] it was 10.5 µM (active). Further, in test [4], the activity (max response) was -9.09%.
`CCn1c(-c2nonc2N)nc2cnc(Oc3cccc(NC(=O)c4ccc(OCCN5CCOCC5)cc4)c3)cc21`: the Potency was 517 nM (active) and 934 nM (active) in test [1]; 5.9 µM (active) in [2]; 1.18 µM (active) in test [3]; 9.35 µM (active) in [12]; 13.2 µM (active) in test [9]. Besides, the Potency result in test [6] is “inactive”.
As for `Cc1cnc(-c2cnc(NCCNc3ccc(C#N)cn3)nc2-c2ccc(Cl)cc2Cl)[nH]1`, the Potency in [1] is 14.6 µM (active). Moreover, the Potency result in test [2], in [3] and in test [5] was “inactive” each time. Besides, the activity (max response) in [4] was 4.03%.
For the compound `CC(C)(C)c1cc(NC(=O)Nc2ccc(-c3cn4c(n3)sc3cc(OCCN5CCOCC5)ccc34)cc2)no1`, the Potency entry in test [1], in test [2], in [3], in test [7], in test [8] and in test [5] was “inactive” in each case. The activity (max response) in test [4] was 1.45%.
As for `CCCc1nc(C)c2c(=O)[nH]c(-c3cc(S(=O)(=O)N4CCN(CC)CC4)ccc3OCC)nn12`, the Potency entry in test [1] and in test [5] was “inactive” each time. Further, the Potency in [2] was 9.35 µM (active); in test [3] it was 9.35 µM (active); in [12] it was 16.6 µM (active); in test [7], 9.35 µM (active); in test [8] it was 10.5 µM (active); in test [9] it was 11.8 µM (active). In addition, the Potency is 9.35 µM (active) in test [10] and 7.43 µM (active) in test [11]. Also, in test [4], the activity (max response) was -1.6% and 3.7%.
On to `Cc1cccc(-c2[nH]c(C(C)(C)C)nc2-c2ccc3nccnc3c2)n1`, for which the Potency in test [1] was 20.9 µM (active) and 3.26 µM (active); in test [9] it was 23.5 µM (active); in test [10] it was 20.9 µM (active); in [11], 18.7 µM (active). Further, the Potency entry in test [2], in [7] and in test [5] was “inactive” in each case.
With `O=C(NCC1CN(c2ccc(N3CCOCC3=O)cc2)C(=O)O1)c1ccc(Cl)s1` (stereo not drawn), the Potency result in test [1], in [9], in [10], in test [11] and in test [5] was “inactive” throughout. Also, the Potency in test [2] is 0.418 µM (active); in test [12], 2.96 µM (active); in test [8], 2.96 µM (active). For the same compound, in test [4], the activity (max response) was -21.7% and -9.76%.
With `Cc1ncc([N+](=O)[O-])n1CC(C)O` (stereo not drawn), the Potency result in [1], in test [2], in [12], in test [7], in [8] and in [5] was “inactive” throughout. The activity (max response) in test [4] is -11%.
For `Cc1cc2nc3c(=O)[nH]c(=O)nc-3n(CC(O)C(O)C(O)CO)c2cc1C` (stereo not drawn), the Potency result in test [1], in [2], in test [12], in test [7], in test [8] and in [9] was “inactive” in each case. Also, the Potency entry in test [10], in test [11] and in test [5] was “inactive” each time. In addition, in test [4], the activity (max response) was 9.67%.
Regarding `CCC[C@H]1C[C@H](C(=O)N[C@@H]([C@@H]2O[C@@H](SC)[C@@H](O)[C@@H](O)[C@@H]2O)[C@H](C)Cl)N(C)C1`, the Potency entry in [1], in [2], in [3], in test [6], in test [9] and in test [10] was “inactive” in each case. Further, the Potency result in test [11] is “inactive”.
For the compound `O=C(NCCS(=O)(=O)c1ccc(C(F)(F)F)cn1)c1ccc(Cl)cc1`, the Potency entry in test [1], in test [2], in test [3], in test [6], in test [12] and in [8] was “inactive” throughout. The Potency entry in test [9], in test [10] and in [5] was “inactive” each time. The activity (max response) in test [4] is 0.68%.
Regarding `Cc1nccn1CC1CCc2c(c3ccccc3n2C)C1=O` (stereo not drawn), the Potency result in [1], in test [2], in test [6], in test [12], in [7] and in [8] was “inactive” in each case. For the same compound, the Potency entry in test [9], in test [10], in test [11] and in test [5] was “inactive” each time. Further, the activity (max response) in test [4] is -14.2%.
`N[C@@H](Cc1ccc(O)c(O)c1)C(=O)O`: the Potency result in test [1], in test [2], in [3], in test [12], in test [7] and in test [8] was “inactive” throughout. For the same compound, the Potency result in [9], in test [10], in test [11] and in test [5] was “inactive” in each case. The activity (max response) in test [4] was 3.64%.
For the compound `COc1cccc2c1C(=O)c1c(O)c3c(c(O)c1C2=O)C[C@@](O)(C(=O)CO)C[C@@H]3O[C@H]1C[C@H](N)[C@H](OC2CCCCO2)[C@H](C)O1` (stereo partly drawn), the Potency in test [1] is 105 nM (active) and 74.2 nM (active); in test [4], 3.16 µM (active) and 5.01 µM (active); in [5] it was 794 nM (active) and 8.91 µM (active). In addition, the Potency entry in test [2], in test [3], in test [12], in [7], in test [8] and in [11] was “inactive” throughout.

(Values after PubChem BioAssay (NCATS).)
